# Inconclusive results are not listed. Entries that show only a call come without a potency. Calls of active or inactive are those of the source. Calls come from the whole dose curve.
# Target: Estrogen receptor (Homo sapiens) (UniProt P03372)
# Assay: qHTS assay for small molecule agonists of estrogen receptor alpha signaling (AID 588514); note: nearly all actives have a fitted effect of over 70% in size
# Details: ER-alpha-UAS-bla HEK293, beta-lactamase ratio, 18 h; series mostly up to 76.8 µM
# Source text: NIH Chemical Genomics Center [NCGC]
# U.S. Environmental Protection Agency [EPA]
# National Institutes of Environmental Health Sciences [NIEHS]
# National Toxicology Program [NTP]
# Estrogen receptor alpha (ER-alpha) is an important member of nuclear hormone receptors. ER-alpha plays important role in breast cancer as well as in other women's health issues. The majority of breast cancers is estrogen receptor (ER) positive and depends on estrogen for growth. There is also growing concern for some of environmental chemicals which may contribute the increasing the incidence of breast cancer. Therefore, it is important to understand the effect of environmental chemicals in ER-alpha signaling pathway.
# NCGC Assay Protocol Summary
# Using a beta-lactamase reporter-gene under control of the ER response element, a cell-based assay [ER-alpha-UAS-bla GripTiteTM cell-Based Assay from Invitrogen] was used to measure ER-alpha signaling pathway in agonist mode. ER-alpha-UAS-bla-GripTite HEK 293 cells were used with assay medium containing 2% charcoal/dextran treated FBS, 0.1 mM NEAA and 1 mM sodium pyruvate. Cells were cultured in this assay medium overnight in the flasks before the assay. The assay was performed in clear bottom black Greiner 1536-well plates. 17-beta-estradiol was used as a positive control in the screen. Library compounds were measured for their ability to either stimulate the reporter gene activity. Compounds were screened in a titration series in 1536-well format. […] Data was normalized relative to 17-beta-estradiol control (20 nM, 100%), and DMSO only wells (basal, 0%). Concentration-response titration points for each compound were fitted to the Hill equation yielding concentrations of half-maximal stimulation (EC50) and maximal response (efficacy) values.
# qHTS protocol for ER-alpha beta-lactamase assay in agonist mode
# [Step] [Parameter] [Value] [Description]
# 1. Reagent; 6 uL; 5000 cells/well
# 2. Incubation; 37 C for 4 hrs
# 4. Controls (17-beta-estradiol); 23 nL
# - Dose response, start 1uM, 1:3 dilutions with duplicates
# - Two columns with 20 and 0.5 nM (final) concentration.
# 5. Incubation; 37 C for 18 hrs
# 6. Detection reagent; 1 uL of CCF4-dye
# 7. Incubation; RT for 2 hrs
# 8. Detection; Fluorescence; Envision plate reader or Acumen plate reader
# Estrogen receptor (Homo sapiens), sequence (P03372 whole entry, looked up): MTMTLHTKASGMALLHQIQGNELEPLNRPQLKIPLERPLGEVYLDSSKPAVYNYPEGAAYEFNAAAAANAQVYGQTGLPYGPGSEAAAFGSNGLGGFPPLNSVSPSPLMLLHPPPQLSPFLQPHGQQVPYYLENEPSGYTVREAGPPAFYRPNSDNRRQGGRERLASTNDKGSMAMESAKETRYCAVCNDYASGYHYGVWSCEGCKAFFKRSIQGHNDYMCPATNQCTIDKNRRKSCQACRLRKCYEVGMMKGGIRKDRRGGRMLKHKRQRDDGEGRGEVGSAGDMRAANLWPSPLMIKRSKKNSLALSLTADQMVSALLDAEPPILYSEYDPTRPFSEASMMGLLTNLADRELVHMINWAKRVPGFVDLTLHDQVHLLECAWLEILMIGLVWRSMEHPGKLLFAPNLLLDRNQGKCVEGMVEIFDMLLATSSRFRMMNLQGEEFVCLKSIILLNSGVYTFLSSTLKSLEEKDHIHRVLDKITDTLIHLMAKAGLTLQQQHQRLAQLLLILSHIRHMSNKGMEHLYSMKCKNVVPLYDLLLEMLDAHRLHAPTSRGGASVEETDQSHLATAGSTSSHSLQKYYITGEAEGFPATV
row,Compound,Potency
1,C=CC(=O)OCC(C)C,inactive
2,Nc1cccc(Cl)c1,inactive
3,Clc1cc(Cl)c(Cl)c(Cl)c1,inactive
4,CCCCNC(=O)n1c(NC(=O)OC)nc2ccccc21,inactive
5,c1ccoc1,inactive
6,O=[N+]([O-])c1ccc2c3c(cccc13)CC2,inactive
7,C=C(Cl)CCl,inactive
8,CCCCCOC(=O)c1ccccc1C(=O)OCCCCC,inactive
9,CN1CSC(=S)N(C)C1,inactive
10,[N-]=[N+]=[N-],inactive
11,CN(C)c1ccc(N(C)C)cc1,inactive
12,Brc1cccc(-c2ccccc2)c1,inactive
13,Nc1ccc2ccccc2c1,inactive
14,CNC(=O)O/N=C/C(C)(C)S(C)=O (stereo not given),inactive
15,CC(C)(COCC1CO1)COCC1CO1 (stereo not given),inactive
16,COc1c(C(C)(C)C)cc([N+](=O)[O-])c(C)c1[N+](=O)[O-],7.08 µM (active)
17,OCCBr,inactive
18,Cc1cccc(C)c1N,inactive
19,CCBr,inactive
20,CC(Cl)CCl (stereo not given),inactive

row,Compound,Potency
1,CC(C)CON=O,inactive
2,Cc1ccc(N)cc1Cl,inactive
3,Nc1ncc([N+](=O)[O-])s1,inactive
4,ClC(Cl)(Cl)C(Cl)(Cl)Cl,inactive
5,Nc1c(Br)cc([N+](=O)[O-])cc1[N+](=O)[O-],inactive
6,N#CCc1ccccc1,inactive
7,O=C(O)C(Br)Br,inactive
8,N#CC(Br)Br,inactive
9,Cl/C=C/Cl,inactive
10,COc1ccc(C=O)cc1,inactive
11,C=CC#N,inactive
12,ClCC(Br)CBr (stereo not given),inactive
13,ClC(Br)Br,inactive
14,Cc1coc2c1CCC(C)C2 (stereo not given),inactive
15,Oc1cccc(Cl)c1Cl,inactive
16,ClCCBr,inactive
17,CC(C)CC(C)N (stereo not given),inactive
18,CC(C)Br,inactive
19,Cc1cc(-c2ccc(N)c(C)c2)ccc1N,22.4 µM (active)
20,CCCCCCCCCCCOC(=O)c1ccccc1C(=O)OCCCCCCCCCCC,inactive

# — PubChem BioAssay (NCATS)
